The source of these data is PubChem BioAssay (Tox21).

Where “and” joins values, the source holds several entries; their conditions need not be identical. Identical values can stand only once. Results filed as inconclusive are left out. Entries that show only a call come without a potency. Where a structure was tested more than once in an assay, its records may differ in their call. Calls of active or inactive are those of the source. Calls follow the shape of the full dose curve.

A short description of the assay: Nuclear factor erythroid 2-related factor 2/antioxidant responsive element (Nrf2/ARE) small molecule agonists: luciferase reporter gene qHTS assay in human keratinocytes (AID 1919969). Also: nearly all actives have a fitted effect of over 35% in size. A general note: A reporter such as luciferase makes a cellular process visible.
Potency is read from the fitted curve at half-maximal effect.

Take `CC(C)=CCC/C(C)=C/CO`: the Potency result was “inactive”.

Regarding `O=C(O)c1ccc(S(=O)(=O)N(Cl)Cl)cc1`, the Potency result is “inactive”.

As to `C#CC1(O)CC[C@H]2[C@@H]3CCC4=CCCC[C@@H]4[C@H]3CC[C@@]21C` (stereo partly drawn), the Potency result is “inactive”.

For `Oc1c(Cl)cc(Cl)cc1Sc1cc(Cl)cc(Cl)c1O`, the Potency is 6.13 µM (active) and inactive.

As for `CC(C)=CCC/C(C)=C\CO`, the Potency result is “inactive”.

As for `CN1C(=O)CC[C@H]1c1cccnc1`, the Potency result is “inactive”.

Consider `CCCCC(CC)CO` (stereo not drawn), for which the Potency entry is “inactive”.

Regarding `CC(C)NCC(O)c1ccc(O)c(O)c1` (stereo not drawn), the Potency result was “inactive”.

On to `Cc1ncc(CO)c(CO)c1O`, for which the Potency entry was “inactive”.

For `CCCc1c(OCCCCc2nn[nH]n2)ccc(C(C)=O)c1O`, the Potency result was “inactive”.

Turning to `Cc1ccc(C(=O)O)o1`, the Potency entry is “inactive”.

As for `CC(C)=CCl`, the Potency entry is “inactive”.

For `COC(=O)c1cccc(C(=O)OC)c1`, the Potency result is “inactive”.

With `c1ccc2c(c1)Cc1ccccc1-2`, the Potency result is “inactive”.

On to `C=C(C)C(=O)OCC(C)O` (stereo not drawn), for which the Potency entry is “inactive”.

With `C=C[C@@]1(C)CC(=O)[C@]2(O)[C@@]3(C)[C@@H](O)CCC(C)(C)[C@@H]3[C@H](O)[C@H](OC(C)=O)[C@@]2(C)O1`, the Potency entry was “inactive”.

Regarding `S=c1nc[nH]c2nc[nH]c12`, the Potency entry was “inactive”.

As to `COC(=O)CCCC(=O)OC`, the Potency result is “inactive”.

With `O=C1CCCCCCCCCCC1`, the Potency entry was “inactive”.

For the compound `CCCCCCCCCCCC[N+](C)(C)Cc1ccccc1`, the Potency entry was “inactive”.

As to `Nc1nc(=S)c2[nH]cnc2[nH]1`, the Potency entry was “inactive”.

In the case of `COC1=CC(=O)C[C@@H](C)[C@]12Oc1c(Cl)c(OC)cc(OC)c1C2=O`, the Potency entry is “inactive”.

For `CCOC(=O)NNc1nncc2ccccc12`, the Potency entry is “inactive”.

Regarding `c1ccc2c(c1)ccc1ccccc12`, the Potency entry is “inactive”.

With `CC1(C)O[C@@H]2C[C@H]3[C@@H]4CCC5=CC(=O)C=C[C@]5(C)[C@@]4(F)[C@@H](O)C[C@]3(C)[C@]2(C(=O)CO)O1`, the Potency entry is “inactive”.

For `ClC1=C(Cl)C(Cl)(Cl)C(Cl)=C1Cl`, the Potency result was “inactive and 61.1 µM (active)”.

With `CCCCCCCC(=O)O`, the Potency entry is “inactive”.

With `CNC(=S)N(C)C`, the Potency result was “inactive”.

In the case of `COc1ccc(CN(CCN(C)C)c2ccccn2)cc1`, the Potency entry was “inactive”.

For the compound `CC(O)COc1ccccc1` (stereo not drawn), the Potency result is “inactive”.

Turning to `C[Si](C)(C)O[Si](C)(C)C`, the Potency entry was “inactive”.

Consider `O=C1OC2(c3ccccc31)c1cc(I)c(O)c(I)c1Oc1c2cc(I)c(O)c1I`, for which the Potency entry is “inactive and 33.1 µM (active)”.

As for `c1ccc2n[nH]nc2c1`, the Potency entry is “inactive”.

For `CC(CCl)OP(=O)(OC(C)CCl)OC(C)CCl` (stereo not drawn), the Potency result was “inactive”.

Consider `COCCOCCOCCO`, for which the Potency result is “inactive”.

Turning to `C1CNCCN1`, the Potency result was “inactive”.

Consider `CCCCCCCCCCCCCCCCCC(=O)OCC(O)CO` (stereo not drawn), for which the Potency result is “inactive”.

In the case of `O=C(O)C(=O)O`, the Potency result was “inactive”.

`O=C(O)CCCC[C@@H]1SC[C@@H]2NC(=O)N[C@@H]21`: the Potency entry is “inactive”.

Turning to `CCCCC(CC)COC(=O)C(C#N)=C(c1ccccc1)c1ccccc1` (stereo not drawn), the Potency result was “inactive”.

Consider `Cc1cc(C2(c3cc(C)c(O)cc3C)OS(=O)(=O)c3ccccc32)c(C)cc1O`, for which the Potency entry was “inactive”.

With `N#Cc1ccccc1`, the Potency entry was “inactive”.

In the case of `C[C@H]1C[C@H]2[C@@H]3CCC4=CC(=O)C=C[C@]4(C)[C@@]3(F)[C@@H](O)C[C@]2(C)[C@@]1(O)C(=O)CO`, the Potency result was “inactive”.

As to `C=C(C)C(=O)OCC(C)C`, the Potency result is “inactive”.

For the compound `O=C1NC(=O)c2ccccc21`, the Potency entry is “inactive”.

As to `O=C(O)CCCCC(=O)O`, the Potency result is “inactive”.

Take `CC(=O)CC/C=C(\C)CCC=C(C)C`: the Potency result was “inactive”.

On to `O=C(O)C1=NN(c2ccc(S(=O)(=O)O)cc2)C(=O)C1`, for which the Potency entry was “inactive”.

Turning to `Oc1ccc(Cl)cc1Cc1cc(Cl)ccc1O`, the Potency entry was “inactive and 33.5 µM (active)”.

Regarding `CN(C)CCN(Cc1cccs1)c1ccccn1`, the Potency result is “inactive”.

`COc1cc(OC)c(C(=O)CCCN2CCCC2)c(OC)c1`: the Potency result was “inactive”.

As to `NC(=O)c1ncn([C@@H]2O[C@H](CO)[C@@H](O)[C@H]2O)n1`, the Potency result was “inactive”.

Turning to `O=C(O)CCCC(=O)O`, the Potency entry was “inactive”.

Take `OB(O)O`: the Potency entry was “inactive”.

Take `OC[C@@H](O)[C@@H](O[C@@H]1O[C@H](CO)[C@H](O)[C@H](O)[C@H]1O)[C@H](O)[C@@H](O)CO`: the Potency entry is “inactive”.

Regarding `Nc1ccc(S(=O)(=O)Nc2nccs2)cc1`, the Potency result was “inactive”.

`CCCCCC(=O)O`: the Potency entry is “inactive”.

Turning to `CC(O)(P(=O)(O)O)P(=O)(O)O`, the Potency result was “inactive”.

Regarding `CCO[Si](CCCN)(OCC)OCC`, the Potency entry is “inactive”.

For `CC1=CC(C)(C)Nc2ccccc21`, the Potency entry was “inactive”.

`CC(=O)Nc1ccc(CC(=O)O)cc1`: the Potency entry is “inactive”.

With `O=C(OCc1ccccc1)c1ccccc1`, the Potency result is “inactive”.

Regarding `O=C(CC(C(=O)OC1CCCCC1)S(=O)(=O)O)OC1CCCCC1` (stereo not drawn), the Potency result is “inactive”.
